# Screen size: about 66,000 compounds; about 960 (1.5%) showed an effect of 50% or more. The list comes from a sample in which strong results are over-represented; it also holds similar structures and randomly drawn compounds.
# Tested on: Trypanosoma brucei
# Assay: Trypanosoma brucei 72 hour study
# Assay type: functional, organism-based
# Set-up: scale not given: in the data most compounds retested in dose-response had high values
smiles,measurement,setting,value
CC(C)N1CCC(c2n[nH]cc2-c2ccnc(N)c2)C1 (configuration not stated),Percent Effect,"30.3 µM, […]",2.3%
Cc1cc(C)c2cc(CNCc3ccccc3)c3nn(C)c(=O)n3c2c1,Percent Effect,"30.3 µM, […]",17.22%
Cc1occc1C(=O)N1CCO[C@H]2[C@@H](Oc3ccccn3)CC[C@@H]21.O=C(O)C(F)(F)F,Percent Effect,"30 µM, 30.03 µM",26.48%
Cc1nn(C)c(C)c1CCn1cncc1-c1ccc2c(c1)CC(C)N2C.Cl (configuration not stated),Percent Effect,"30.3 µM, […]",26.67%
O=C(CCCn1ccnc1)NC1CCCN(c2ccccc2Cl)C1 (configuration not stated),Percent Effect,"30 µM, 30.03 µM",-36.7%
CN(C)C(=O)c1cnc2n1CCN(Cc1ccccc1)C2.O=C(O)C(F)(F)F,Percent Effect,"30 µM, 30.03 µM",-11.93%
O=C(NCC1OCCc2cn(CC3CCOCC3)nc21)c1ccsc1.O=C(O)C(F)(F)F (configuration not stated),Percent Effect,"30 µM, 30.03 µM",-82.86%
CCN(CC)CCCNc1nccc(-c2cn(C)nc2C)n1,Percent Effect,"30.3 µM, […]",0.2363%
CSc1ccc(-c2nc(CN3CCC(CN)C3)c(C)o2)cc1 (configuration not stated),Percent Effect,"30 µM, 30.03 µM",56.38%
Cc1nc(-c2ccc(F)cc2)cc(C2CCNCC2)n1,Percent Effect,"30.3 µM, […]",-5.19%
CC(C)CCNc1nc(C(=O)NC2CC2)cs1,Percent Effect,"30 µM, 30.03 µM",-29.09%
CCCn1ccnc1-c1cccc(NC(=O)C2CCCOC2)c1 (configuration not stated),Percent Effect,"30.3 µM, […]",-87.17%
COc1cccc(-c2nc(C)c(C(=O)NCCC(=O)O)s2)c1,Percent Effect,"30 µM, 30.03 µM",-31.35%
Cc1cccc2nc(-c3nc4c([nH]3)CCCNC4=O)cn12,Percent Effect,"30 µM, 30.03 µM",66.46%
COc1ccccc1CC1CCCN(CC(N)=O)C1 (configuration not stated),Percent Effect,"30 µM, 30.03 µM",-11.23%
Cn1cc(CN2CCC3(CCN(c4cnn(C)c4)C3=O)C2)cn1.O=C(O)C(F)(F)F (configuration not stated),Percent Effect,"30 µM, 30.03 µM",-6.498%
CCC1CN(C)c2ccccc2CN1C(=O)CCn1cncn1 (configuration not stated),Percent Effect,"30 µM, 30.03 µM",12.6%
COc1cc2c(c(OC)c1OC)CCN(CCN1CCCCC1)CC2,Percent Effect,"30 µM, 30.03 µM",-20.4%
CCCc1cncnc1N1CCC(NCc2ccc(O)cc2)CC1,Percent Effect,"30 µM, 30.03 µM",63.63%
Cc1ccc(S(=O)(=O)N2CCC(S(=O)(=O)c3nncn3C)CC2)cc1C,Percent Effect,"30 µM, 30.03 µM",-15.11%
Cc1c[nH]c(CN2CCC3(CCCN(Cc4ccc(F)c(F)c4)C3)C2)n1 (configuration not stated),Percent Effect,"30 µM, 30.03 µM",12.03%
COc1cc(C(=O)NC(C)c2cccs2)cc2c1OCCO2 (configuration not stated),Percent Effect,"30.3 µM, […]",6.204%
COc1ccc(C)cc1NC(=O)Nc1cnc(N2CCOCC2)nc1,Percent Effect,"30 µM, 30.03 µM",-0.7377%
Cc1ccc(CN2CC[C@H]3C[C@H](C(=O)N(C)C)O[C@H]3C2)cc1.O=C(O)C(F)(F)F,Percent Effect,"30 µM, 30.03 µM",45.02%
CC(=O)N1CCC(CCc2ccnc(Nc3ccccn3)c2)CC1,Percent Effect,"30.3 µM, […]",18.19%
CC(C)CCN(CCC(C)C)Cc1nc2c(cnn2C)c(=O)[nH]1,Percent Effect,"30.3 µM, […]",99.67%
CNc1cc(C)nc(N2C[C@H](C3CC3)[C@@H](N)C2)n1,Percent Effect,"30 µM, 30.03 µM",85.5%
COc1cccc(-c2noc(C3CCN(Cc4ccccc4F)C3)n2)c1.Cl (configuration not stated),Percent Effect,"30.3 µM, […]",-18.78%
Cn1cc(-c2ncc(C(=O)NCCCn3ccccc3=O)s2)cn1,Percent Effect,"30 µM, 30.03 µM",73.43%
CCn1ccnc1C1CCN(Cc2c(F)cccc2F)CC1,Percent Effect,"30 µM, 30.03 µM",86.79%
CN1CCCC[C@@H]2[C@H]1[C@@H](c1ccccc1)CCN2C(=O)c1ccncc1,Percent Effect,"30.3 µM, […]",2.626%
CC(Nc1ccc(C#N)cc1F)c1cccc(S(N)(=O)=O)c1 (configuration not stated),Percent Effect,"30 µM, 30.03 µM",35.16%
CN1CC2(CCN(C(=O)c3cccnc3)CC2)c2cccc(F)c21.Cl,Percent Effect,"30.3 µM, […]",-15.84%
COc1ccc(C(=O)NC[C@H]2COCc3nc4cc(C)ccc4n32)cc1,Percent Effect,"30.3 µM, […]",101.3%
CCC(=O)N1CCN(C(=O)CCn2cc(Cl)cn2)[C@H]2CS(=O)(=O)C[C@H]21,Percent Effect,"30 µM, 30.03 µM",35.1%
Cc1nc(N2CCCC(N3CCCC3)C2)c2cnn(C)c2n1 (configuration not stated),Percent Effect,"30 µM, 30.03 µM",50.19%
CC(C)CN1CCC(NC(=O)c2ccc(F)cc2F)CC1,Percent Effect,"30 µM, 30.03 µM",-0.8337%
O=C(Nc1ccncc1)NC1CCN(c2ccccc2OC(F)F)C1 (configuration not stated),Percent Effect,"30 µM, 30.03 µM",57.33%
C=C1C(C)(C)[C@H]2CC[C@]1(C(=O)N1CCC(Cn3cc(CO)nn3)CC1)C2,Percent Effect,"30 µM, 30.03 µM",-32.31%
CCOCC(=O)N1C[C@@H]2CCN(c3cnccn3)C[C@@H]2C1.O=C(O)C(F)(F)F,Percent Effect,"30.3 µM, […]",-17.39%
CCN(Cc1ccco1)C(=O)c1cc(OC)c2c(c1)OCCO2,Percent Effect,"30 µM, 30.03 µM",34.74%
O=C(O)C(F)(F)F.O=C(O)C(F)(F)F.c1cncc(N2CCCC3(CCN(CCN4CCCC4)CC3)C2)c1,Percent Effect,"30.3 µM, […]",-7.746%
N#Cc1c(Cl)nsc1NCc1ccnc(OCC(F)(F)F)c1,Percent Effect,"30 µM, 30.03 µM",-8.155%
O=C(Nc1cnccn1)[C@@H]1COC[C@H]2CN(C3CCC3)C[C@H]21.O=C(O)C(F)(F)F,Percent Effect,"30 µM, 30.03 µM",-9.316%
Cc1cnn(C2CN(Cc3noc(C4CC4)n3)C2)c1,Percent Effect,"30.3 µM, […]",-128.4%
COc1cccc(OC)c1CN1CC(=O)N(c2ccc(C)cc2)CC1C (configuration not stated),Percent Effect,"30 µM, 30.03 µM",102.6%
CCn1ncc(-c2cc(C(F)F)nc3sc(C(N)=O)c(N)c23)c1C,Percent Effect,"30 µM, 30.03 µM",26.92%
CN(C)C(=O)COC[C@]12COC[C@H]1CN(Cc1ccco1)C2.O=C(O)C(F)(F)F,Percent Effect,"30.3 µM, […]",-53.67%
Cc1ccc(-c2ccc(C3CNCCO3)nc2)cc1.Cl (configuration not stated),Percent Effect,"30.3 µM, […]",88.62%
CC1=CC[C@@H]2CN(C(=O)c3ccc(-c4nc[nH]n4)cc3)C[C@@H]2C1,Percent Effect,"30 µM, 30.03 µM",36.48%
Cn1ccnc1-c1nc(NC2CCCC2)ncc1-c1cccc(F)c1,Percent Effect,"30.3 µM, […]",20.44%
Cc1cc(COC(=O)[C@@H]2Cc3ccccc3CN2S(C)(=O)=O)no1,Percent Effect,"30 µM, 30.03 µM",77.9%
Cc1cnc(N2CCO[C@@H]3CC(COCc4cccnc4)C[C@H]32)nc1.O=C(O)C(F)(F)F.O=C(O)C(F)(F)F (some centres not stated),Percent Effect,"30.3 µM, […]",-14.97%
COc1cc(CNC(=O)NCc2c(C)cc(C)[nH]c2=O)ccc1C,Percent Effect,"30 µM, 30.03 µM",17.33%
Cc1sc(CN)nc1-c1ccc(Cl)cc1.Cl,Percent Effect,"30 µM, 30.03 µM",-33.68%
O=C(NCCCNc1ccc(C(F)(F)F)cn1)c1ccc(F)cc1,Percent Effect,10 µM,-67.47%
Cc1nc(CCN2CCC(Oc3ccccc3F)CC2)cs1,Percent Effect,"30.3 µM, […]",-2.649%
Cc1nc(C)c(CCN2CCC(Oc3ccccc3F)CC2)s1,Percent Effect,"30.3 µM, […]",55.32%
Cc1nc(CCN2CCC(Oc3ccccc3F)CC2)c(C)s1,Percent Effect,"30.3 µM, […]",14.09%
O=C(O)C(F)(F)F.O=C(O)C(F)(F)F.O=C1NC2(CCN(Cc3ccsc3)CC2)CC1c1ccncc1 (configuration not stated),Percent Effect,"30 µM, 30.03 µM",34.47%
CC(C)n1c(=O)nc2n1C(=O)N(c1ccc(F)cc1)C2,Percent Effect,"30 µM, 30.03 µM",24.9%
COc1cc(Cl)cc(CN2CCCC(N3CCCC3)C2)c1OC (configuration not stated),Percent Effect,"30 µM, 30.03 µM",-17.8%
c1cnc(-c2nc(CN3CCn4c(nnc4C4CC4)C3)cs2)nc1,Percent Effect,"30 µM, 30.03 µM",1.717%
c1sc(C2CCCC2)nc1CN1CCn2c(nnc2C2CC2)C1,Percent Effect,"30 µM, 30.03 µM",-23.12%
c1sc(C2CCCCC2)nc1CN1CCn2c(nnc2C2CC2)C1,Percent Effect,"30.3 µM, […]",99.05%
Cc1csc(C(=O)N2CCCC(c3[nH]ncc3S(C)(=O)=O)C2)c1 (configuration not stated),Percent Effect,"30.3 µM, […]",68.17%
Cc1ccc(C(=O)N2CCCC(c3[nH]ncc3S(C)(=O)=O)C2)s1 (configuration not stated),Percent Effect,"30.3 µM, […]",-30.56%
Cc1ccsc1C(=O)N1CCCC(c2[nH]ncc2S(C)(=O)=O)C1 (configuration not stated),Percent Effect,"30.3 µM, […]",-15.29%
COCCN1CCC2(CC1)CN(C(=O)c1cccs1)CCO2.O=C(O)C(F)(F)F,Percent Effect,"30.3 µM, […]",-16.53%
CN(C)CCO[C@H]1CN(C(=O)c2cccs2)[C@@H]2COC[C@H]12.O=C(O)C(F)(F)F,Percent Effect,"30 µM, 30.03 µM",4.197%
Cc1ccc(C(C)N(C)Cc2nc3c(cnn3C)c(=O)[nH]2)cc1 (configuration not stated),Percent Effect,"30 µM, 30.03 µM",18.7%
CC(C)Sc1ccc(C(C)Nc2nc3c(cnn3C)c(=O)[nH]2)cc1 (configuration not stated),Percent Effect,"30.3 µM, […]",62.45%
CC(Nc1nc2c(cnn2C)c(=O)[nH]1)c1ccc2c(c1)CCCC2 (configuration not stated),Percent Effect,"30.3 µM, […]",35.38%
CCC(=O)Nc1ccc(C(C)Nc2nc3c(cnn3C)c(=O)[nH]2)cc1 (configuration not stated),Percent Effect,"30.3 µM, […]",99.39%
CC(Nc1nc2c(cnn2C)c(=O)[nH]1)c1ccc(F)cc1 (configuration not stated),Percent Effect,"30.3 µM, […]",-23.37%
CC(Nc1nc2c(cnn2C)c(=O)[nH]1)c1ccccn1 (configuration not stated),Percent Effect,"30.3 µM, […]",-31.46%
CSCC[C@H](N)c1nnc(SCC(=O)Nc2ccc(Br)cc2)o1.Cl,Percent Effect,"30 µM, 30.03 µM",-43.15%
CC(CNC(=O)c1ccc(F)cc1I)N1CCCC1 (configuration not stated),Percent Effect,"30.3 µM, […]",0.5476%
COCCC(=O)NCCn1nc(C2CCNC2)c2cccnc21.Cl (configuration not stated),Percent Effect,"30.3 µM, […]",-11.01%
Cc1nc(CN2CCC(O)(c3ccccc3F)CC2)c2ccccn12.O=C(O)CC(O)(CC(=O)O)C(=O)O,Percent Effect,"30.3 µM, […]",-5.12%
Cc1cccc(C)c1NC(=O)c1cc(S(N)(=O)=O)c(C)o1,Percent Effect,"30 µM, 30.03 µM",-12.34%
Cc1nc(C2(O)CCCNCC2)sc1CCOc1ccc(F)c(F)c1.Cl (configuration not stated),Percent Effect,"30.3 µM, […]",101.7%
CC1(C(=O)NCc2cccnc2Oc2ccc(F)c(F)c2)CCCNC1 (configuration not stated),Percent Effect,"30 µM, 30.03 µM",-31.1%
Cn1cc(CNC(=O)NCCOc2ccc(F)c(F)c2)cn1,Percent Effect,"30 µM, 30.03 µM",-10%
Cc1cc(CNC(=O)NCCOc2ccc(F)c(F)c2)on1,Percent Effect,"30 µM, 30.03 µM",-38.02%
Cc1nccc(CNC(=O)NCCOc2ccc(F)c(F)c2)n1,Percent Effect,"30.3 µM, […]",8.406%
CCC(CN1CCCC1)NC(=O)Cc1c(C)[nH]c2c(C)cc(C)cc12.O=C(O)CC(O)(CC(=O)O)C(=O)O (configuration not stated),Percent Effect,"30.3 µM, […]",9.843%
Cc1ccc(CN2CCCn3nnc(COCC4CC4)c3C2)s1.O=C(O)C(F)(F)F,Percent Effect,"30 µM, 30.03 µM",22.43%
CN(C)CCCN(Cc1ccco1)Cc1ccnn1C1CCCCO1.O=C(O)CC(O)(CC(=O)O)C(=O)O (configuration not stated),Percent Effect,"30.3 µM, […]",-21.72%
O=C(O)C(F)(F)F.O=C(c1ccncc1)N1CCOC2(CCCN(c3nncs3)C2)C1 (configuration not stated),Percent Effect,"30.3 µM, […]",-64.64%
CN(C)S(=O)(=O)N1CCC(c2cccc(Cc3ccccc3Cl)n2)CC1,Percent Effect,"30.3 µM, […]",-38.96%
Cc1ccc(-c2nc(CN(Cc3cccs3)CC3CCCO3)no2)cc1 (configuration not stated),Percent Effect,10 µM,-10.74%
same,Percent Effect,"30.3 µM, […]",9.515%
Cc1ncoc1C(=O)N1C[C@H]2CCC[C@@]2(COCc2cccnc2)C1.O=C(O)C(F)(F)F,Percent Effect,"30 µM, 30.03 µM",18.22%
Cn1nnc2c1CCN(CC1CC1)C2COCc1ccccc1.O=C(O)C(F)(F)F (configuration not stated),Percent Effect,"30 µM, 30.03 µM",17.54%
CO[C@@H]1CC[C@H]2[C@H]1OCCN2Cc1ccc(F)c(F)c1.O=C(O)C(F)(F)F,Percent Effect,"30.3 µM, […]",-7.78%
CC(C)NC(=O)N1CCOC2(CCCN(c3ncccc3F)C2)C1.O=C(O)C(F)(F)F (configuration not stated),Percent Effect,"30.3 µM, […]",-41.85%

# — ChEMBL document CHEMBL3988442, “University of Dundee, Small-Polar-MMV Screening Library” (2021)
